Laboratory results reported in PubChem BioAssay (NCI).
This is part of a sample that, as a whole, favours compounds with a hit. Of some 83,000 tested, about 20% had one in any assay.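 Note: values are percent growth. 100 is the growth of untreated cells, values between 100 and 0 indicate rising inhibition; between -100 and 0 indicates cell death.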

Assays:
Test in all cases: NCI-60 one-dose screen, 48 h (100 = growth as untreated, 0 = no growth, -100 = all killed)
Details in all cases: 10 µM unless noted; active means growth percent below 10; inactive means the rest
NCI-H23 lung = system: NCI-H23 lung
NCI-H226 lung = system: NCI-H226 lung
NCI-H322M lung = system: NCI-H322M lung
HOP-62 NSCLC = system: HOP-62 NSCLC
NCI-H460 lung = system: NCI-H460 lung
HOP-92 NSCLC = system: HOP-92 NSCLC
NCI-H522 lung = system: NCI-H522 lung
A549/ATCC NSCLC = system: A549/ATCC NSCLC
786-0 renal = system: 786-0 renal
COLO 205 colon = system: COLO 205 colon
DU-145 prostate = system: DU-145 prostate
K-562 leukemia = system: K-562 leukemia
MALME-3M melanoma = system: MALME-3M melanoma
MDA-MB-231 breast = system: MDA-MB-231 breast
RXF 393 renal = system: RXF 393 renal
SF-268 CNS = system: SF-268 CNS
SF-295 CNS = system: SF-295 CNS
SF-539 CNS = system: SF-539 CNS
UACC-257 melanoma = system: UACC-257 melanoma
M14 melanoma = system: M14 melanoma

Measured: growth

Clc1cccc(Cl)c1CSc1nc2ccccc2n2cccc12
inactive: NCI-H23 lung 90.6% | NCI-H226 lung 99.1% | NCI-H322M lung 71.8% | HOP-62 NSCLC 101% | NCI-H460 lung 105% | HOP-92 NSCLC 94% | NCI-H522 lung 68.3% | A549/ATCC NSCLC 95.4% | 786-0 renal 96.9% | COLO 205 colon 91.2% | DU-145 prostate 92.8% | K-562 leukemia 89% | MALME-3M melanoma 91.4% | MDA-MB-231 breast 98.2% | RXF 393 renal 97.6% | SF-268 CNS 96.9% | SF-295 CNS 98% | SF-539 CNS 102% | UACC-257 melanoma 95.6% | M14 melanoma 94.1%

O=C(CCCl)OCCOc1ccccc1
inactive: NCI-H23 lung 96.2% | NCI-H226 lung 104% | NCI-H322M lung 97% | HOP-62 NSCLC 105% | NCI-H460 lung 104% | HOP-92 NSCLC 86.7% | NCI-H522 lung 98.2% | A549/ATCC NSCLC 102% | 786-0 renal 99.4% | COLO 205 colon 103% | DU-145 prostate 101% | K-562 leukemia 93.2% | MALME-3M melanoma 97.7% | MDA-MB-231 breast 111% | RXF 393 renal 112% | SF-268 CNS 94.6% | SF-295 CNS 105% | SF-539 CNS 95.8% | UACC-257 melanoma 110% | M14 melanoma 102%

C=CCN1CCCC1=O
inactive: NCI-H23 lung 106% | NCI-H226 lung 102% | NCI-H322M lung 89.3% | HOP-62 NSCLC 106% | NCI-H460 lung 105% | HOP-92 NSCLC 99.6% | NCI-H522 lung 101% | A549/ATCC NSCLC 112% | 786-0 renal 105% | COLO 205 colon 95.4% | DU-145 prostate 114% | K-562 leukemia 86.7% | MALME-3M melanoma 96.9% | MDA-MB-231 breast 94.7% | RXF 393 renal 128% | SF-268 CNS 108% | SF-295 CNS 98.3% | SF-539 CNS 93% | UACC-257 melanoma 119% | M14 melanoma 98.8%

CCN1CCCC(N2c3ccccc3Sc3ccccc32)C1 (stereo not given)
inactive: NCI-H23 lung 103% | NCI-H226 lung 113% | NCI-H322M lung 86% | HOP-62 NSCLC 104% | NCI-H460 lung 104% | HOP-92 NSCLC 74% | NCI-H522 lung 94.9% | A549/ATCC NSCLC 103% | 786-0 renal 87.7% | COLO 205 colon 96.6% | DU-145 prostate 94.1% | K-562 leukemia 91.8% | MALME-3M melanoma 92.1% | MDA-MB-231 breast 76.5% | RXF 393 renal 104% | SF-268 CNS 103% | SF-295 CNS 107% | SF-539 CNS 103% | UACC-257 melanoma 104% | M14 melanoma 99.8%

Cc1cc(Cc2ccccc2)c(O)c(Cc2ccccc2)c1
inactive: NCI-H23 lung 82.5% | NCI-H226 lung 85.9% | NCI-H322M lung 97.3% | HOP-62 NSCLC 85.5% | NCI-H460 lung 99.4% | HOP-92 NSCLC 90% | NCI-H522 lung 78% | A549/ATCC NSCLC 76.5% | 786-0 renal 86.6% | COLO 205 colon 106% | DU-145 prostate 103% | K-562 leukemia 82.6% | MALME-3M melanoma 103% | MDA-MB-231 breast 91.6% | RXF 393 renal 88.2% | SF-268 CNS 93.4% | SF-295 CNS 101% | SF-539 CNS 101% | UACC-257 melanoma 93.4% | M14 melanoma 91.5%

Cn1/c(=N\N=C\c2ccccc2OCCO)sc2ccccc21
inactive: NCI-H23 lung 101% | NCI-H226 lung 88.3% | NCI-H322M lung 80.7% | HOP-62 NSCLC 106% | NCI-H460 lung 101% | HOP-92 NSCLC 82.5% | NCI-H522 lung 90% | A549/ATCC NSCLC 102% | 786-0 renal 115% | COLO 205 colon 91% | DU-145 prostate 109% | K-562 leukemia 76.7% | MALME-3M melanoma 80.2% | MDA-MB-231 breast 72.1% | RXF 393 renal 102% | SF-268 CNS 94.1% | SF-295 CNS 94% | SF-539 CNS 92.9% | UACC-257 melanoma 121% | M14 melanoma 103%

CCC(=O)Oc1c(C)cc(O)c2ccccc12
inactive: NCI-H23 lung 83.5% | NCI-H226 lung 86.8% | NCI-H322M lung 87.4% | HOP-62 NSCLC 79.5% | NCI-H460 lung 95.6% | HOP-92 NSCLC 79.5% | NCI-H522 lung 84.5% | A549/ATCC NSCLC 93.4% | 786-0 renal 84.7% | COLO 205 colon 110% | DU-145 prostate 107% | K-562 leukemia 73.4% | MALME-3M melanoma 113% | MDA-MB-231 breast 88.6% | RXF 393 renal 92.4% | SF-268 CNS 90.9% | SF-295 CNS 83.4% | SF-539 CNS 91.6% | UACC-257 melanoma 94.4% | M14 melanoma 95.2%

NNC(=O)c1ccccc1N
inactive: NCI-H23 lung 101% | NCI-H226 lung 114% | NCI-H322M lung 118% | HOP-62 NSCLC 90.6% | NCI-H460 lung 118% | HOP-92 NSCLC 86.4% | NCI-H522 lung 130% | A549/ATCC NSCLC 120% | 786-0 renal 96.9% | COLO 205 colon 133% | DU-145 prostate 120% | K-562 leukemia 118% | MALME-3M melanoma 110% | MDA-MB-231 breast 113% | RXF 393 renal 40.6% | SF-268 CNS 114% | SF-295 CNS 110% | SF-539 CNS 112% | UACC-257 melanoma 93.9% | M14 melanoma 106%
